Test results from the supplement of paper PMC6555819.

Each sequence was assayed on RARg homodimer (NR concentration 270 nM) (assay: PBM binding z-score (relative to random genomic background probes); higher = stronger binding; sequences stand for … in GC…GCGATTGACAGCGTAGAATGAAGG).
Procedure, shortened: (§1)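 Binding z-scores were set against random background probes. The data came from custom Agilent 4×180K protein-binding microarrays carrying double-stranded probes with 34-nt variable regions, incubated 1 h with ligand-free nuclear receptor dimers. Partner-specific antibodies detected binding, and scanned fluorescence was regression-normalized.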
Sequence ACTAGCAGGCCAAGTTTGGGTCAATCAAACAAAG has a PBM binding z-score of 1.43.
In the case of GCAGACAGGTGAAACGCAAGTAACTCAGGGTGGC, the PBM binding z-score is reported as 0.311.
For GATACAGGGTCAGCTAGAGGACAGAGTATGGAAA, the PBM binding z-score was 4.97.
In the case of CCAGACAGGTGACAGGTAACTCAGTCTGGTACGC, the PBM binding z-score is reported as 0.537.
Sequence GCGACAGGGGCATCAGCAGGTTACCATAACTTAA has a PBM binding z-score of 0.934.
CCAACTAGGTCAGAACAGGACAGTGAAGGATGAT was tested, and the PBM binding z-score was 3.03.
For TTACCAAGGTGAGCTCAGGTCGTTGATCCAACTC, the PBM binding z-score was 0.405.
TCTCGGAGGACACGAAGGACAGAGCTTTCCAGAG showed a PBM binding z-score of 1.75.
Work on TCGAGTAGGTTAGGGGCCTTCAGAATGGCGTCGA yielded a PBM binding z-score of -0.763.
TCTAGTTGGGCACGGAGGTCACACACGACGGGTA gave a PBM binding z-score of 3.83.
TTACCAAGGTGAAAGGTCGTCGATGCACGCCTTG was tested, and the PBM binding z-score was 2.22.
Sequence ACAGACAGGTTAGTGAAGGTAACTCAGCTGGACG has a PBM binding z-score of 0.773.
Sequence GCTATTAGTTGTAAGGGCAACCGAATGATTCTCG has a PBM binding z-score of 0.637.
In the case of GGAACGAGGACAAGTTGATAGCAGAGTTTGATGG, the PBM binding z-score is reported as 1.26.
For AGACTGAGGTTAAGATCAGGGAAACAGAATACAT, the PBM binding z-score was 1.38.
With CCGACTGGGGCAGAACGGTTACCATACCATCCGG the PBM binding z-score was 0.284.
Sequence GCTACTAGTTGAAAGGGCAACCGAATGATTCTCG has a PBM binding z-score of 1.35.
TAGCCAAGGTCATGGGCCAGTATACCACGCGAAC gave a PBM binding z-score of 6.1.
TTACCAAGGTGAGCTGAGGTCGTTGAACCAACTC gave a PBM binding z-score of 0.931.
For CCGAGTAGGTTATGGGGCATTCCGGCAACGGTGA, the PBM binding z-score was 0.307.
CGTCCAAGGCCAAAGGTCAGTGAAGAGATGACGG gave a PBM binding z-score of 5.18.
GCCAGTTGGTCAGTAAAAGGTCACACACCGGTCG gave a PBM binding z-score of 4.92.
In the case of TCTCGTAGATCAAGCAGGTTAAGAAAGCCTGAGT, the PBM binding z-score is reported as -0.369.
GCTAGTTGGTCAGTAAAAGCTCACACACCGGTCG was tested, and the PBM binding z-score was 0.0188.
TCGAGTAGGTTAGGGGCATACAGAATGGCGTCGA was tested, and the PBM binding z-score was 0.52.
For TCTATTAGTTGACTAGGGCAACCGAAACAGCGGA, the PBM binding z-score was 0.586.
For CCTATTAGTTGACCATAAGGGCCACCGAAGCTCG, the PBM binding z-score was 0.644.
Sequence GCATATAGGTAATACAAGGTGAAGGTCCGATTGT has a PBM binding z-score of 0.653.
CAGCCTAGCTCAGGGCCAGTATAGGAGGAACGTT was tested, and the PBM binding z-score was -0.422.
With CCTCCGAGGACAGAAGGTCAGAGCTGTCCGCTTT the PBM binding z-score was 3.34.
TCATATAGGTAAAAGGTGAAATTCGGTGTGGTAA gave a PBM binding z-score of 0.738.
AGTCAAAGTTCAGGACGAAGTAACGTAAAGCACG showed a PBM binding z-score of 4.58.
With CGAACTAGGTCATCCATGACAGTGAATACATTGA the PBM binding z-score was 4.72.
Work on TCTTGTAGATCAATAGAGGTTGAGAAAGTGCGCT yielded a PBM binding z-score of -0.196.
For CGAACTCGGTCATCCAGGACAGTGAATACATTGA, the PBM binding z-score was 2.83.
Sequence GCTAGTTGGTCAGTAAAAGGTCAGACACCGGTCG has a PBM binding z-score of 4.27.
TCTTGTAGATAAGCAGGTTAAGAAAGCTGGCCAA gave a PBM binding z-score of -0.231.
Work on TCTATTAGTAGATTAGGGCAACCGAAACAGCGGA yielded a PBM binding z-score of 0.496.
With ACAGACAGGTGATGAAGGGAACTCAGGCTATCAT the PBM binding z-score was 0.46.

What follows are sequences tested on RXRa DBDmut IVT, anti-RXR (DBD mutation: RXRa K156A/R161A, NR concentration 90 nM) in the same assay as above.
Procedure, shortened: as §1
ACTAGCAGGCCAAGTTTGGGTCAATCAAACAAAG was tested, and the PBM binding z-score was -0.255.
For GCAGACAGGTGAAACGCAAGTAACTCAGGGTGGC, the PBM binding z-score was -0.514.
Work on GATACAGGGTCAGCTAGAGGACAGAGTATGGAAA yielded a PBM binding z-score of 1.16.
Sequence CCAGACAGGTGACAGGTAACTCAGTCTGGTACGC has a PBM binding z-score of -0.242.
GCGACAGGGGCATCAGCAGGTTACCATAACTTAA showed a PBM binding z-score of 0.988.
Sequence CCAACTAGGTCAGAACAGGACAGTGAAGGATGAT has a PBM binding z-score of 1.3.
Work on TTACCAAGGTGAGCTCAGGTCGTTGATCCAACTC yielded a PBM binding z-score of -0.211.
For TCTCGGAGGACACGAAGGACAGAGCTTTCCAGAG, the PBM binding z-score was 0.518.
For TCGAGTAGGTTAGGGGCCTTCAGAATGGCGTCGA, the PBM binding z-score was -0.0601.
Work on TCTAGTTGGGCACGGAGGTCACACACGACGGGTA yielded a PBM binding z-score of 0.548.
Work on TTACCAAGGTGAAAGGTCGTCGATGCACGCCTTG yielded a PBM binding z-score of 0.201.
ACAGACAGGTTAGTGAAGGTAACTCAGCTGGACG showed a PBM binding z-score of -0.188.
GCTATTAGTTGTAAGGGCAACCGAATGATTCTCG was tested, and the PBM binding z-score was 0.96.
With GGAACGAGGACAAGTTGATAGCAGAGTTTGATGG the PBM binding z-score was 1.62.
Sequence AGACTGAGGTTAAGATCAGGGAAACAGAATACAT has a PBM binding z-score of 0.593.
In the case of CCGACTGGGGCAGAACGGTTACCATACCATCCGG, the PBM binding z-score is reported as -1.04.
GCTACTAGTTGAAAGGGCAACCGAATGATTCTCG gave a PBM binding z-score of 0.375.
Work on TAGCCAAGGTCATGGGCCAGTATACCACGCGAAC yielded a PBM binding z-score of 1.93.
With TTACCAAGGTGAGCTGAGGTCGTTGAACCAACTC the PBM binding z-score was -0.0646.
For CCGAGTAGGTTATGGGGCATTCCGGCAACGGTGA, the PBM binding z-score was -0.402.
CGTCCAAGGCCAAAGGTCAGTGAAGAGATGACGG was tested, and the PBM binding z-score was 1.13.
GCCAGTTGGTCAGTAAAAGGTCACACACCGGTCG was tested, and the PBM binding z-score was 0.354.
With TCTCGTAGATCAAGCAGGTTAAGAAAGCCTGAGT the PBM binding z-score was 0.598.
In the case of GCTAGTTGGTCAGTAAAAGCTCACACACCGGTCG, the PBM binding z-score is reported as 0.421.
With TCGAGTAGGTTAGGGGCATACAGAATGGCGTCGA the PBM binding z-score was 0.367.
Work on TCTATTAGTTGACTAGGGCAACCGAAACAGCGGA yielded a PBM binding z-score of 1.31.
CCTATTAGTTGACCATAAGGGCCACCGAAGCTCG gave a PBM binding z-score of 0.143.
For GCATATAGGTAATACAAGGTGAAGGTCCGATTGT, the PBM binding z-score was 0.103.
With CAGCCTAGCTCAGGGCCAGTATAGGAGGAACGTT the PBM binding z-score was -0.824.
For CCTCCGAGGACAGAAGGTCAGAGCTGTCCGCTTT, the PBM binding z-score was 0.589.
TCATATAGGTAAAAGGTGAAATTCGGTGTGGTAA was tested, and the PBM binding z-score was 1.92.
AGTCAAAGTTCAGGACGAAGTAACGTAAAGCACG was tested, and the PBM binding z-score was 2.8.
With CGAACTAGGTCATCCATGACAGTGAATACATTGA the PBM binding z-score was 2.04.
In the case of TCTTGTAGATCAATAGAGGTTGAGAAAGTGCGCT, the PBM binding z-score is reported as 0.738.
CGAACTCGGTCATCCAGGACAGTGAATACATTGA gave a PBM binding z-score of 0.985.
GCTAGTTGGTCAGTAAAAGGTCAGACACCGGTCG gave a PBM binding z-score of 0.252.
With TCTTGTAGATAAGCAGGTTAAGAAAGCTGGCCAA the PBM binding z-score was 0.319.
In the case of TCTATTAGTAGATTAGGGCAACCGAAACAGCGGA, the PBM binding z-score is reported as 0.901.
ACAGACAGGTGATGAAGGGAACTCAGGCTATCAT showed a PBM binding z-score of -0.425.
